Data reported in PubChem BioAssay AID1159580 (chemical genetic matrix, 2015).
“And” between values parts separate entries of the source, which are not always exact repeats. Equal entries are not always repeated. The whole screen tested about 5,500 compounds, of which about 2,000 (36%) were called active. Not shown: some 18% with an inconclusive outcome. Rule as the data show it: active = normalized growth mostly below about 0.91 (no sharp cut-off); inconclusive = no clear call, values can overlap the other calls; inactive = mostly above about 0.92. This is one part of the list.

Assay: chemical genetic growth profiling, strain panel (AID 1159580);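 also: tested at 20 µM; growth read once vehicle control cultures reached saturation at 30 °C; 1 = growth at the plate median or of vehicle wells; lower values mean less growth of the strain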
Conditions: S. cerevisiae deletion strains, growth OD

Measured: normalized growth

C=CCC1(C(C)CCC)C(=O)N=C(S)NC1=O (stereo unspecified)
inactive: locus YAL013W, strain DEP1, active compounds read low 0.989 | locus YAL021C, strain ccr4, active compounds read low 0.989 | locus YAL026C, strain drs2, active compounds read low 1 | locus YAL030W, strain snc1, active compounds read low 0.984 | locus YBL061C, strain skt5, active compounds read low 0.975 | locus YBR009C, strain hhf1, active compounds read low 1.01 | locus YBR021W, strain FUR4, active compounds read low 0.982 | locus YBR023C, strain chs3, active compounds read low 0.986 | locus YBR171W, strain sec66, active compounds read low 0.949 | locus YBR229C, strain ROT2, active compounds read low 0.994 | locus YBR231C, strain swc5, active compounds read low 0.976 | locus YBR279W, strain paf1, active compounds read low 0.998 | locus YCL011C, strain gbp2, active compounds read low 0.974 | locus YCL016C, strain dcc1, active compounds read low 1 | locus YCL029C, strain bik1, active compounds read low 0.981 | locus YCL061C, strain MRC1, active compounds read low 0.982 | locus YCL069W, strain vba3, active compounds read low 0.99 | locus YCR088W, strain abp1, active compounds read low 0.967 | locus YDL005C, strain med2, active compounds read low 0.937 | locus YDL035C, strain GPR1, active compounds read low 0.985 | locus YDL040C, strain nat1, active compounds read low 0.973 | locus YDL074C, strain BRE1, active compounds read low 1.06 | locus YDL101C, strain DUN1, active compounds read low 0.979 | locus YDL134C, strain PPH21, active compounds read low 0.997 | locus YDL185W, strain tfp1, active compounds read low 0.958 | locus YDL192W, strain arf1, active compounds read low 0.976 | locus YDR001C, strain nth1, active compounds read low 0.949 | locus YDR069C, strain doa4, active compounds read low 0.949 | locus YDR101C, strain arx1, active compounds read low 0.988 | locus YDR137W, strain rgp1, active compounds read low 0.919 | locus YDR150W, strain NUM1, active compounds read low 0.994 | locus YDR159W, strain sac3, active compounds read low 0.952 | locus YDR162C, strain NBP2, active compounds read low 1.01 | locus YDR195W, strain ref2 0.885 | locus YDR297W, strain sur2, active compounds read low 0.983 | locus YDR318W, strain mcm21, active compounds read low 0.986 | locus YDR334W, strain swr1, active compounds read low 0.938 | locus YDR335W, strain msn5, active compounds read low 0.964 | locus YDR388W, active compounds read low 0.986 | locus YDR392W, strain spt3, active compounds read low 1.01 | locus YDR502C, strain sam2, active compounds read low 1 | locus YEL003W, strain gim4, active compounds read low 0.979 | locus YEL037C, strain rad23, active compounds read low 0.974 | locus YEL061C, strain CIN8 (second series), active compounds read low 0.968 | locus YEL061C, strain CIN8, active compounds read low 0.988 | locus YER015W, strain faa2, active compounds read low 0.957 | locus YER016W, strain bim1, active compounds read low 0.987 | locus YER110C, active compounds read low 0.981 | locus YER111C, strain swi4, active compounds read low 0.989 | locus YER155C, strain BEM2 (second series), active compounds read low 0.928 | locus YER155C, strain BEM2, active compounds read low 0.988 | locus YER167W, strain BCK2, active compounds read low 0.961 | locus YFR010W, strain ubp6, active compounds read low 0.952 | locus YGL078C, strain dbp3, active compounds read low 0.986 | locus YGL086W, strain mad1, active compounds read low 0.975 | locus YGL167C, strain pmr1, active compounds read low 0.962 | locus YGL173C, strain kem1, active compounds read low 0.999 | locus YGL227W, strain vid30, active compounds read low 0.954 | locus YGL240W, strain doc1, active compounds read low 0.944 | locus YGL248W, strain PDE1, active compounds read low 1 | locus YGL253W, strain hxk2, active compounds read low 0.969 | locus YGR078C, strain PAC10, active compounds read low 1.02 | locus YGR135W, strain pre9, active compounds read low 1.02 | locus YGR229C, strain SMI1, active compounds read low 1.02 | locus YGR252W, strain gcn5, active compounds read low 1.03 | locus YHR013C, strain ard1, active compounds read low 0.964 | locus YHR027C, strain rpn1, active compounds read low 0.977 | locus YHR030C, strain SLT2, active compounds read low 0.976 and 0.982 | locus YHR079C, strain IRE1 (second series), active compounds read low 0.987 | locus YHR079C, strain IRE1, active compounds read low 0.979 | locus YHR094C, strain hxt1, active compounds read low 0.968 | locus YHR129C, strain ARP1, active compounds read low 1 | locus YHR142W, strain chs7, active compounds read low 0.996 | locus YHR200W, strain rpn10, active compounds read low 0.965 | locus YIL066C, strain RNR3, active compounds read low 0.999 | locus YIL073C, strain SPO22, active compounds read low 0.934 | locus YIL125W, strain kgd1, active compounds read low 0.982 | locus YIR030C, strain dcg1, active compounds read low 0.978 | locus YJL092W, strain hpr5, active compounds read low 0.985 | locus YJL095W, strain BCK1 (second series), active compounds read low 0.975 | locus YJL095W, strain BCK1, active compounds read low 1.07 and 0.994 | locus YJL115W, strain asf1, active compounds read low 0.952 | locus YJL129C, strain trk1, active compounds read low 0.928 | locus YJL134W, strain LCB3, active compounds read low 0.979 | locus YJL154C, strain vps35, active compounds read low 0.965 | locus YJL164C, strain tpk1, active compounds read low 1.01 | locus YJL166W, strain qcr8, active compounds read low 0.969 | locus YJL168C, strain set2, active compounds read low 0.983 | locus YJL187C, strain SWE1 (second series), active compounds read low 1.01 | locus YJR043C, strain POL32, active compounds read low 0.978 | locus YJR066W, strain TOR1, active compounds read low 0.959
